# Cruzain noTriton – cruzain (T. cruzi) inhibition without detergent; purified cruzain, Z-FR-AMC fluorescence, no detergent; Potency, µM, inactives show max response, negative = inhibition, usual class: inhibitors; 200,000 tested, 2.3% active; AID 1476;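 note: plate controls were enzyme without inhibitor for no effect and buffer without enzyme for full effect; nearly all actives have a fitted effect of over 40% in size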
# Target sequence (P25779 123-467 limits assumed): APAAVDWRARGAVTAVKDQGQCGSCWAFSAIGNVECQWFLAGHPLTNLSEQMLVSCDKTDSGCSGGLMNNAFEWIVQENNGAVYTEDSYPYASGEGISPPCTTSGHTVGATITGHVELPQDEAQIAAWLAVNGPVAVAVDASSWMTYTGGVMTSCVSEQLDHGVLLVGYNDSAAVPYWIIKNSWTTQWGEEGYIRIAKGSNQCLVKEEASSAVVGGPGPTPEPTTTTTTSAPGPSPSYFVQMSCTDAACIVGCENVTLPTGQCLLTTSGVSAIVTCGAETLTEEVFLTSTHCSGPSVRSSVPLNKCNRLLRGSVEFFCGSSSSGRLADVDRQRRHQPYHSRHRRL
#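 Purified cruzain at 1.5 nM, pre-incubated 15 min with compound at room temperature in 100 mM sodium acetate pH 5.5, 5 mM DTT, 0.00005% Triton X-100. Reaction started with 2 uM Z-FR-AMC; AMC fluorescence increase over 60 s gives rate.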
# Cruzain Triton – inhibitors of Trypanosoma cruzi cruzain with detergent | purified cruzain, Z-FR-AMC fluorescence, 0.01% Triton | Potency, µM, without a hit: max response, negative = inhibition, usual class: inhibitors | 200,000 tested, 0.43% active | AID 1478;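 note: plate controls were neutral wells for no effect and buffer without enzyme for full effect; nearly all actives have a fitted effect of over 40% in size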
#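 Purified cruzain (1.5 nM final) was preincubated with compounds for 15 min at room temperature in 100 mM sodium acetate pH 5.5, 5 mM DTT, 0.01% Triton X-100. Reaction started with 2 uM Z-FR-AMC; AMC fluorescence change over 60 s gave activity.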
# NS1 function inh – inhibitors of influenza NS1 protein function | Potency, µM (titrated, usually from 46.1 µM), without a hit: at the highest dose activity, positive = more growth | 270,000 tested, 0.4% active; calls by dose curve; note: actives are rising curves; nearly all actives have a fitted effect of over 50% in size
#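 Recovery from NS1-induced slow growth read by OD600 in budding yeast switched to galactose assay medium (pH 6.0, -URA) at 1:100 dilution. Compound 23 nl per well; the matching strain lacking NS1 serves as control.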
# * marks the source's active call; other numbers are inactive results; ? = inconclusive; · = no result shown. This excerpt belongs to a sample that is enriched for hits. Unless noted, calls come from the whole dose curve; as a rule, active = well fitted curve in the direction sought with a large enough effect; inconclusive = small, poorly fitted or top-dose-only effect, or another doubt; inactive = no such curve, though single readings can be large; an effect the other way counts as inactive or inconclusive. Potency is the fitted concentration of half-maximal effect.
SMILES,Cruzain noTriton,Cruzain Triton,NS1 function inh
Cc1ccc(CNC(=O)Cc2ccc(NC(=O)N3CCSc4ncccc43)cc2)cc1,-10.1%,-11.0%,·
O=C(NCCc1nc2ccccc2n1Cc1ccc(Cl)cc1)c1ccccc1,17.1%,6.31µM*,·
Cc1c(C(=O)O)cccc1-n1c(C)cc(/C=N/Nc2ccc([N+](=O)[O-])cn2)c1C,·,·,8.3%
COc1ccc(CNC(=O)c2ccc3c(c2)N(Cc2ccccc2F)C(=O)c2ccccc2S3(=O)=O)cc1,25.1µM*,-1.5%,·
CCc1ccc(/C=N/NC(=O)c2cc(-c3ccccc3OC)nc3ccccc23)s1,-27.3%,-7.8%,-4.5%
CN1CCN(c2ncc3nc(-c4ccccc4)c(=O)n(-c4ccccc4)c3n2)CC1,?,25.1µM*,·
COc1ccc(NC(=O)CSc2nnc(Cc3cccn3C)n2-c2ccc(F)cc2)cc1,?,-3.3%,-8.4%
COc1ccc(OC)c(S(=O)(=O)N(C)CC(=O)Nc2ccccc2OC)c1,-1.4%,-0.3%,-4.2%
COc1ccc(NCc2cc3cc4c(cc3n(CC(=O)Nc3ccc(F)cc3F)c2=O)OCO4)cc1,?,-5.0%,·
CN(CCOc1ccc(-c2ccn(S(=O)(=O)c3c(Cl)cccc3Cl)n2)cc1)c1ccccn1,?,6.4%,9.3%
CN(C)S(=O)(=O)c1ccc(NC(=S)NC(=O)C2CCC2)cc1,·,·,0.0%
O=C(N/N=C/c1ccc([N+](=O)[O-])o1)c1cc(-c2cccc(Br)c2)nc2ccccc12,?,-3.3%,11.8%
N[C@@H](Cc1ccccc1)P(=O)(O)O,7.3%,2.0%,-1.4%
COc1ccc(C(=O)C2C3C4COC(O4)C(=O)C3C3C=Cc4ccccc4N32)c(OC)c1 (stereo not drawn),-19.8%,-13.7%,·
Cc1ccc(Cl)cc1N1CCN(C(c2cccnc2)c2nnnn2C2CCCCC2)CC1 (stereo not drawn),11.3%,-6.1%,-51.5%
Cc1cc(Br)ccc1NC(=O)C(NS(=O)(=O)c1cccs1)c1ccccc1 (stereo not drawn),?,-7.3%,·
CN(C)c1ncc2nc(-c3ccc(Cl)cc3)c(=O)n(-c3ccccc3)c2n1,-13.4%,-3.3%,·
COc1ccc(NC(=O)Cn2ncc3c4ccccc4n(Cc4ccccc4)c3c2=O)cc1OC,3.8%,-2.5%,·
Cc1ccc(C)c(CN2C(=O)c3ccccc3S(=O)c3ccc(C(=O)NCCc4ccc(Cl)cc4)cc32)c1 (stereo not drawn),6.31µM*,0.2%,·
Cc1ccc(-n2ncc3c(NCCc4ccccc4)ncnc32)cc1,-17.0%,-0.7%,·
N#CCC(=N)N1CCN(c2ccccc2Cl)CC1,25.1µM*,-3.1%,-4.4%
C=CCNc1sc(C(=O)c2ccc(Br)s2)c(N)c1C#N,15.8µM*,-1.0%,-1.5%
CC(C)CN1CCCC2(CCN(C(=O)c3cccc(F)c3)CC2)C1,5.3%,3.6%,·
COC(=O)c1ccccc1NC(=O)Cn1c(=O)n(Cc2ccc(C(=O)NCc3ccc4c(c3)OCO4)cc2)c(=O)c2ccccc21,9.6%,-2.3%,·
O=C(NCc1cccnc1)c1ccc(S(=O)(=O)N2CCOCC2)cc1,-5.2%,3.1%,4.3%
SMILES,Cruzain noTriton,Cruzain Triton,NS1 function inh
Cc1ccc(Nc2ncc(C(=O)N3CCN(c4cccc(Cl)c4)CC3)c3ccccc23)cc1Cl,7.94µM*,-6.2%,·
CCN1C(=O)[C@H]2[C@@H](c3ccc(C)cc3)N3C(=O)N(c4cccc(C)c4)C(=O)[C@@]3(Cc3ccccc3)[C@H]2C1=O,·,·,-21.8%
COc1ccc2[nH]cc(CCNc3nc(-c4ccc(N(C)C)cc4)nc4ccccc34)c2c1,25.1µM*,-16.0%,·
CNC(=O)C1CCC(Cn2c(=O)c3sccc3n(CC(=O)NCc3ccc(C)cc3)c2=O)CC1 (stereo not drawn),-1.4%,-1.7%,·
COc1cc(/C=C2/C(=O)NC(=O)N(c3ccc(C)cc3)C2=O)cc(OC)c1OC,·,·,4.2%
CC1=C(C)CS(=O)N(c2ccc(S(N)(=O)=O)cc2)C1 (stereo not drawn),15.8µM*,15.8µM*,5.6%
Cc1cc(/C=N/NC(N)=S)c(C)n1-c1ccc(Cl)cc1,?,28.2µM*,14.5%
COc1cccc(C2c3c(oc4cc(C)cc(C)c4c3=O)C(=O)N2CCc2ccc(OC)c(OC)c2)c1 (stereo not drawn),9.4%,0.0%,·
O=C(O)CCN1C(=O)/C(=C/c2cn(-c3ccccc3)nc2-c2cccs2)SC1=S,·,·,-0.3%
Nc1cccc(Cl)c1,5.3%,-0.4%,·
Cc1ccc(S(=O)(=O)NNC(=S)NC(=O)c2ccc([N+](=O)[O-])cc2)cc1,3.98µM*,?,6.9%
CC(C)NC(=O)c1ccccc1S(=O)(=O)c1ccccc1C#N,-9.3%,0.9%,1.0%
O=C(Nc1ccc(F)cc1F)c1cc2c(=O)n3ccccc3nc2s1,1.4%,-2.3%,·
O=C(CNC(=O)c1ccccc1)N/N=C/C=C/c1ccccc1,·,·,9.5%
Cc1ccc(-n2nnnc2SCC(=O)Nc2nc(-c3ccc(F)cc3)cs2)cc1C,?,3.5%,5.0%
CN(Cc1ccccc1)S(=O)(=O)c1ccc(NC(=S)NC(=O)C2CCCC2)cc1,2.51µM*,-3.1%,-13.7%
Cc1ccc(Cl)cc1N1CCN(C(c2ccc(C#N)cc2)c2nnnn2C2CCCC2)CC1 (stereo not drawn),20µM*,1.9%,1.2%
CCc1ccccc1NC(=O)c1ccc2c(c1)N(Cc1cc(C)ccc1C)C(=O)c1ccccc1S2(=O)=O,15.8µM*,0.2%,·
Cc1ccc(C)c(S(=O)(=O)c2cn(Cc3ccccc3)c3cc(F)c(F)cc3c2=O)c1,25.1µM*,-4.8%,·
O=C(CSc1nccn1Cc1ccc(Cl)cc1)Nc1ccc2c(c1)OCCO2,0.9%,-5.4%,·
Cc1ccc(-c2csc(NC(=S)NC(=O)c3cccs3)n2)cc1,15.8µM*,-3.1%,-0.9%
O=c1c(-c2ccc(F)cc2)nc2cnc(Nc3ccccc3)nc2n1Cc1cccs1,-0.2%,-0.2%,·
CC(=O)[C@@]1(O)CC[C@H]2C3CCC4=CC(=O)CC[C@]4(C)C3CC[C@@]21C (stereo partly drawn),3.2%,2.4%,3.1%
CCOC(=O)c1c(-c2cccc([N+](=O)[O-])c2)csc1NC(=O)CCCOc1ccccc1OC,-9.7%,-7.1%,2.5%
Cc1[nH]n(-c2ncc(-c3ccc(Cl)cc3)s2)c(=O)c1C(c1ccc(Cl)cc1)C(C#N)C#N (stereo not drawn),3.16µM*,?,7.9%
SMILES,Cruzain noTriton,Cruzain Triton,NS1 function inh
COC(C)(C)C,-2.0%,4.6%,·
CCOC(=O)c1ccc(NC(=O)c2cc3cc(C)ccc3n2C)cc1,-13.7%,-3.8%,·
CCOc1ccc(CNC(=O)CCC(=O)N2CC3CCCN3c3ccccc32)cc1 (stereo not drawn),2.7%,-3.2%,·
C=C1C(=O)OC2C[C@@]3(C)CCCC(C)C3=CC12 (stereo partly drawn),-6.0%,0.4%,·
Cc1cc2ccccn2c1C(C[N+](=O)[O-])c1ccc(N(C)C)cc1 (stereo not drawn),25.1µM*,-9.7%,?
Cc1c(C)n(C)c2ccc(C(=O)NCCc3ccc(Cl)cc3)cc12,?,-6.2%,·
CC(C)c1nc2sc3c(N4CCCCC4)ncnc3c2c2c1CCCC2,-3.2%,0.0%,·
O=C(CN1c2ccccc2Sc2ccccc21)NNC(=S)Nc1ccc(Cl)cc1Cl,10µM*,7.5%,20.4%
Nc1ccc(S(N)(=O)=O)cc1,-5.5%,4.6%,·
N#Cc1c(NC(NC(=O)c2ccco2)C(=O)c2ccccc2)sc2c1CCCC2 (stereo not drawn),25.1µM*,-4.0%,5.3%
